# Experimental data: PMC12820563, “FoxP3 forms a head-to-head dimer in vivo and stabilizes its multimerization on adjacent microsatellites”
# Over roughly 16,000 sequences, “rpm ratio (pull-down/input)” has its median near 0.5; the highest 2% begin near 5.5. Many of the other results were omitted from the sample, so the highest values are more common in it than they were.
# Biological target: T1, MBP-FoxP3dN (Mus musculus, UniProt Q99JB6 188-423)
# T1 sequence: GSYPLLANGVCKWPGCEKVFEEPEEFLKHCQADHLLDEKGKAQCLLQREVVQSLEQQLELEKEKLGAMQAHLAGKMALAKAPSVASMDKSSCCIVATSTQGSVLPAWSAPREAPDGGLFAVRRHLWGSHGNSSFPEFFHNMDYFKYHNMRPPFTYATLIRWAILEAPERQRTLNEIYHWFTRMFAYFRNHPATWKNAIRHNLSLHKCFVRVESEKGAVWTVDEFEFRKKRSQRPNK
# Test: PD-seq (MBP pull-down with sequencing); 20 mM Tris-HCl pH 7.5, 100 mM NaCl, 1.5 mM MgCl2, 0.4 uM protein, 0.1 uM dsDNA library, 30 min, room temperature, amylose pull-down; high values mean tight binding
# Conditions: protein: recombinant; tags: His6-MBP; chain copies: 2; dsDNA, one strand shown
# How it was run: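 The N-terminus-lacking fragment of mouse FoxP3 or FoxP1 carried a His6-MBP tag and was expressed in E. coli. At 0.4 µM it was incubated with 0.1 µM Klenow-filled degenerate double-stranded DNA library for 30 min at room temperature in Tris pH 7.5 buffer with NaCl and MgCl2, and complexes were caught on amylose resin, washed three times, released with proteinase K, PCR-barcoded and Illumina-sequenced. Binding is reads-per-million enrichment of pull-down over input with replicates pooled.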
row,Sequence,binding signal
1,GATGATTGTTCTCCCAGCTGATGAATTATGAATGTCGAGTAAACAAATTTTCCTAATCTTTCTGTTCAAGCGCCATCTAC,1.04 RPM ratio (pull-down/input)
2,GATGATTGTTCTCCCAGCTGATGAATTGTCCTTTTCGAGTAAACAAATTTTCCTAATCTTTCTGTTCAAGCGCCATCTAC,0.39 RPM ratio (pull-down/input)
3,GATGATTGTTCTCCCAGCTGATGAATTTTGTGCATCGAGTAAACAAATTTTCCTAATCTTTCTGTTCAAGCGCCATCTAC,2.27 RPM ratio (pull-down/input)
4,GATGATTGTTCTCCCAGCTGATGAATTTTTCAACTCGAGTAAACAAATTTTCCTAATCTTTCTGTTCAAGCGCCATCTAC,0.287 RPM ratio (pull-down/input)
5,GATGATTGTTCTCCCAGCTGATGAATTTATATTATCGAGTAAACAAATTTTCCTAATCTTTCTGTTCAAGCGCCATCTAC,1.6 RPM ratio (pull-down/input)
6,GATGATTGTTCTCCCAGCTGATGAATTCCCGCATTCGAGTAAACAAATTTTCCTAATCTTTCTGTTCAAGCGCCATCTAC,5.9 RPM ratio (pull-down/input)
7,GATGATTGTTCTCCCAGCTGATGAATTTTTGCGTTCGAGTAAACAAATTTTCCTAATCTTTCTGTTCAAGCGCCATCTAC,2.04 RPM ratio (pull-down/input)
8,GATGATTGTTCTCCCAGCTGATGAATTTTTTGCATCGAGTAAACAAATTTTCCTAATCTTTCTGTTCAAGCGCCATCTAC,1.37 RPM ratio (pull-down/input)
9,GATGATTGTTCTCCCAGCTGATGAATTGGTTGCATCGAGTAAACAAATTTTCCTAATCTTTCTGTTCAAGCGCCATCTAC,2.53 RPM ratio (pull-down/input)
10,GATGATTGTTCTCCCAGCTGATGAATTGGCCACGTCGAGTAAACAAATTTTCCTAATCTTTCTGTTCAAGCGCCATCTAC,0.526 RPM ratio (pull-down/input)
11,GATGATTGTTCTCCCAGCTGATGAATTCGAGCATTCGAGTAAACAAATTTTCCTAATCTTTCTGTTCAAGCGCCATCTAC,4.97 RPM ratio (pull-down/input)
12,GATGATTGTTCTCCCAGCTGATGAATTCCTTTGGTCGAGTAAACAAATTTTCCTAATCTTTCTGTTCAAGCGCCATCTAC,0.395 RPM ratio (pull-down/input)
13,GATGATTGTTCTCCCAGCTGATGAATTCTCAGCATCGAGTAAACAAATTTTCCTAATCTTTCTGTTCAAGCGCCATCTAC,0.635 RPM ratio (pull-down/input)
14,GATGATTGTTCTCCCAGCTGATGAATTGCCGCCATCGAGTAAACAAATTTTCCTAATCTTTCTGTTCAAGCGCCATCTAC,2.97 RPM ratio (pull-down/input)
15,GATGATTGTTCTCCCAGCTGATGAATTCTTTACTTCGAGTAAACAAATTTTCCTAATCTTTCTGTTCAAGCGCCATCTAC,0.373 RPM ratio (pull-down/input)
16,GATGATTGTTCTCCCAGCTGATGAATTCCTCGTATCGAGTAAACAAATTTTCCTAATCTTTCTGTTCAAGCGCCATCTAC,0.403 RPM ratio (pull-down/input)
17,GATGATTGTTCTCCCAGCTGATGAATTGGTGAATTCGAGTAAACAAATTTTCCTAATCTTTCTGTTCAAGCGCCATCTAC,0.867 RPM ratio (pull-down/input)
18,GATGATTGTTCTCCCAGCTGATGAATTTAGTATATCGAGTAAACAAATTTTCCTAATCTTTCTGTTCAAGCGCCATCTAC,2.93 RPM ratio (pull-down/input)
19,GATGATTGTTCTCCCAGCTGATGAATTCTGCATTTCGAGTAAACAAATTTTCCTAATCTTTCTGTTCAAGCGCCATCTAC,6.51 RPM ratio (pull-down/input)
20,GATGATTGTTCTCCCAGCTGATGAATTTGGTTAATCGAGTAAACAAATTTTCCTAATCTTTCTGTTCAAGCGCCATCTAC,0.489 RPM ratio (pull-down/input)
21,GATGATTGTTCTCCCAGCTGATGAATTAACAGCCTCGAGTAAACAAATTTTCCTAATCTTTCTGTTCAAGCGCCATCTAC,0.491 RPM ratio (pull-down/input)

row,Sequence,binding signal
1,GATGATTGTTCTCCCAGCTGATGAATTGCCATTTTCGAGTAAACAAATTTTCCTAATCTTTCTGTTCAAGCGCCATCTAC,1.02 RPM ratio (pull-down/input)
2,GATGATTGTTCTCCCAGCTGATGAATTGTGTGTATCGAGTAAACAAATTTTCCTAATCTTTCTGTTCAAGCGCCATCTAC,6.39 RPM ratio (pull-down/input)
3,GATGATTGTTCTCCCAGCTGATGAATTCTTCTCATCGAGTAAACAAATTTTCCTAATCTTTCTGTTCAAGCGCCATCTAC,0.242 RPM ratio (pull-down/input)
4,GATGATTGTTCTCCCAGCTGATGAATTCTCCGCATCGAGTAAACAAATTTTCCTAATCTTTCTGTTCAAGCGCCATCTAC,0.8 RPM ratio (pull-down/input)
5,GATGATTGTTCTCCCAGCTGATGAATTGCTTTTGTCGAGTAAACAAATTTTCCTAATCTTTCTGTTCAAGCGCCATCTAC,1.51 RPM ratio (pull-down/input)
6,GATGATTGTTCTCCCAGCTGATGAATTTGTATTTTCGAGTAAACAAATTTTCCTAATCTTTCTGTTCAAGCGCCATCTAC,4.85 RPM ratio (pull-down/input)
7,GATGATTGTTCTCCCAGCTGATGAATTTTCGGCATCGAGTAAACAAATTTTCCTAATCTTTCTGTTCAAGCGCCATCTAC,0.816 RPM ratio (pull-down/input)
8,GATGATTGTTCTCCCAGCTGATGAATTATGCCACTCGAGTAAACAAATTTTCCTAATCTTTCTGTTCAAGCGCCATCTAC,6.25 RPM ratio (pull-down/input)
9,GATGATTGTTCTCCCAGCTGATGAATTACGCATTTCGAGTAAACAAATTTTCCTAATCTTTCTGTTCAAGCGCCATCTAC,6.65 RPM ratio (pull-down/input)
10,GATGATTGTTCTCCCAGCTGATGAATTCATTTGTTCGAGTAAACAAATTTTCCTAATCTTTCTGTTCAAGCGCCATCTAC,3.73 RPM ratio (pull-down/input)
11,GATGATTGTTCTCCCAGCTGATGAATTAGGCCTCTCGAGTAAACAAATTTTCCTAATCTTTCTGTTCAAGCGCCATCTAC,5.5 RPM ratio (pull-down/input)
12,GATGATTGTTCTCCCAGCTGATGAATTGAGCTGGTCGAGTAAACAAATTTTCCTAATCTTTCTGTTCAAGCGCCATCTAC,0.419 RPM ratio (pull-down/input)
13,GATGATTGTTCTCCCAGCTGATGAATTTATTTGGTCGAGTAAACAAATTTTCCTAATCTTTCTGTTCAAGCGCCATCTAC,6.15 RPM ratio (pull-down/input)
14,GATGATTGTTCTCCCAGCTGATGAATTCCATAGATCGAGTAAACAAATTTTCCTAATCTTTCTGTTCAAGCGCCATCTAC,0.239 RPM ratio (pull-down/input)
15,GATGATTGTTCTCCCAGCTGATGAATTACCCATGTCGAGTAAACAAATTTTCCTAATCTTTCTGTTCAAGCGCCATCTAC,0.294 RPM ratio (pull-down/input)
16,GATGATTGTTCTCCCAGCTGATGAATTTTCTGTGTCGAGTAAACAAATTTTCCTAATCTTTCTGTTCAAGCGCCATCTAC,0.415 RPM ratio (pull-down/input)
17,GATGATTGTTCTCCCAGCTGATGAATTTGCGCATTCGAGTAAACAAATTTTCCTAATCTTTCTGTTCAAGCGCCATCTAC,7.07 RPM ratio (pull-down/input)
18,GATGATTGTTCTCCCAGCTGATGAATTGAGACTTTCGAGTAAACAAATTTTCCTAATCTTTCTGTTCAAGCGCCATCTAC,1.22 RPM ratio (pull-down/input)
19,GATGATTGTTCTCCCAGCTGATGAATTCCTATTGTCGAGTAAACAAATTTTCCTAATCTTTCTGTTCAAGCGCCATCTAC,0.764 RPM ratio (pull-down/input)
20,GATGATTGTTCTCCCAGCTGATGAATTTTTTACTTCGAGTAAACAAATTTTCCTAATCTTTCTGTTCAAGCGCCATCTAC,0.261 RPM ratio (pull-down/input)
